{"source": "the OligoGym collection"}
{"biological_target": "USP44", "assay": "pooled miR-30 sensor sort-seq; sequence = guide strand", "details": "shRNA"}
{"sequence": "TTGATTTGTTGTCACATGCAAG", "sensor-assay potency score (higher = more potent)": -1.1}
{"sequence": "TACAACATTCAGAACTTGTTTG", "sensor-assay potency score (higher = more potent)": -0.39}
{"sequence": "TATCATTCAGAACATAATCATC", "sensor-assay potency score (higher = more potent)": -1.41}
{"sequence": "TTGATCTTCACTTTGAAGCAGA", "sensor-assay potency score (higher = more potent)": -0.107}
{"sequence": "TTGCAGTCCACACAGTGCCATT", "sensor-assay potency score (higher = more potent)": -1.55}
{"sequence": "TACGCTTTGAGTTACACTGGTC", "sensor-assay potency score (higher = more potent)": 0.148}
{"sequence": "TATCTTTTGCTGGTGATGCTGG", "sensor-assay potency score (higher = more potent)": -0.299}
{"sequence": "TTGCAGTGTACCCAGAACCCTC", "sensor-assay potency score (higher = more potent)": -1.01}
{"sequence": "TATAAAACAAGATATAAGCTTG", "sensor-assay potency score (higher = more potent)": -0.0233}
{"sequence": "TTGCACAAGTTCATCATCCGAG", "sensor-assay potency score (higher = more potent)": 0.487}
{"sequence": "TTTGATATACTACTGTATCTGT", "sensor-assay potency score (higher = more potent)": 0.327}
{"sequence": "TAACTTGATACTCCAATTCCTG", "sensor-assay potency score (higher = more potent)": -1.33}
